Pf growth 96h = Primary qHTS for delayed death inhibitors of the malarial parasite plastid, 96 hour incubation; P. falciparum luciferase reporter growth, 96 h; Potency, µM (top dose mostly 28.7 µM), hits mostly inhibitors; 6.9% of 320,000 active
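Luminescence readout: decreased luciferase signal marks inhibited growth of reporter-expressing P. falciparum in infected red cells (2% hematocrit, 0.05% parasitemia final), exposed to compound two generations (96 h, 37 C, 5% CO2).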
Shiga inhibitor = A qHTS for Small Molecule Inhibitors of Shiga Toxin; Vero cells, Shiga toxin protein synthesis inhibition reporter; inhibition, % at 38.7 µM; 9.2% of 290,000 active; in the data active = inhibition mostly above about 28%, no sharp cut-off; inactive = mostly below about 43%
CHX counter = Cycloheximide Counterscreen for Small Molecule Inhibitors of Shiga Toxin | cell reporter, cycloheximide protein synthesis inhibition counterscreen | max response, % | 12% of 300,000 active; in the data active = max response mostly above about 13%, no sharp cut-off; inactive = mostly below about 14%; note: read at 38.3 µM for the half of the compounds with a filed dose
NS1 inh = qHTS Assay for Inhibitors of Influenza NS1 Protein Function; 0.4% of 270,000 active; Potency, µM (highest dose often 46.1 µM); calls by dose curve; note: actives are rising curves; nearly all actives have a fitted effect of over 50% in size
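Recovery from NS1-induced slow growth read by OD600 in budding yeast switched to galactose assay medium (pH 6.0, -URA) at 1:100 dilution. Compound 23 nl per well; the matching strain lacking NS1 serves as control.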
Sm TGR inh = qHTS Assay for the Inhibitors of Schistosoma Mansoni Peroxiredoxins | Schistosoma mansoni thioredoxin glutathione reductase (TGR), Q962Y6 | purified TGR, DTNB reduction, TNB absorbance 405 nm | Potency, µM (titrated, usually from 114 µM), most hits filed as inhibitors | 3% of 360,000 active | AID 485364, 2010; note: nearly all actives have a fitted effect of over 60% in size
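TGR 20 nM + NADPH 100 uM (dispensed conc.), cpd preinc 15 min RT; start with NADPH (500 uM addition) then DTNB (15 mM addition). Kinetic TNB absorbance, 405 nm filter. Four-parameter Hill fit across titration.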
Pf growth 48h = Primary qHTS for delayed death inhibitors of the malarial parasite plastid, 48 hour incubation; AID 504832, 2011; 5.9% of 310,000 active; P. falciparum luciferase growth in erythrocytes, 48 h; Potency, µM (highest dose often 28.7 µM), hits mostly inhibitors
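Compounds are pin-transferred into medium, infected erythrocytes (2% hematocrit, 0.1% parasitemia final) are added, and plates sit one parasite generation at 37 C in 5% CO2. Detection reagent is then added and luminescence measured.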
Hits are given with their value; . = inactive; ? = inconclusive; / = no result shown; + = active, no number; ! = a repeat was not active. Most compounds without a hit are left out; they make up all but 21% or so of the library. Unless noted, calls come from the whole dose curve; as a rule, active = well fitted curve in the direction sought with a large enough effect; inconclusive = small, poorly fitted or top-dose-only effect, or another doubt; inactive = no such curve, though single readings can be large; an effect the other way counts as inactive or inconclusive.

SMILES	Pf growth 96h	Shiga inhibitor	CHX counter	NS1 inh	Sm TGR inh	Pf growth 48h
CCC(COC(=O)Nc1cccc(C)c1C)NC(=O)OCC(C)C (stereo unspecified)	?	.	.	.	.	.
O=C(Cn1c(=O)oc2ccccc21)N1CCN(S(=O)(=O)c2ccccc2)CC1	.	/	/	/	.	.
COc1ccc(C2CC(O)(c3ccccc3)Oc3cc(OC)c(OC)c(OC)c32)cc1 (stereo unspecified)	10µM	.	20!	.	.	10µM
COc1ccc2nc(NC(=O)c3ccco3)sc2c1	.	60.2	20.4	.	.	.
O=C(NCCS(=O)(=O)N1CCN(c2ccccc2F)CC1)c1cc(=O)c2ccccc2o1	.	.	.	.	.	.
Cc1ccc2[nH]c(-c3ccccc3)c(CN(C)C)c(=O)c2c1	?	.	40.7	.	.	?
CCOc1ccc(-n2ccnc2SCC(=O)Nc2nc3ccc(C)cc3s2)cc1	/	/	/	/	.	/
CCC(=O)N(Cc1ccco1)c1nc(-c2ccccc2)cs1	?	.	.	.	.	.
C(=C\c1ccc2ccccc2n1)/c1ccccc1	.	.	.	.	.	.
Cc1ccc2nc(-c3ccc(NC(=O)CSc4ccccc4)cc3)[nH]c2c1	?	+	33	.	.	?
Cc1cccc(N(Cc2ccccc2)C(=O)Cc2ccc(S(=O)(=O)N3CCOCC3)s2)c1	?	/	/	/	.	13µM
Cc1ccsc1/C=N/N1CCN(c2ccccn2)CC1	.	54.5	30.8	.	.	.
O=C(CCC(=O)N(CC(=O)NC1CCCC1)c1ccc(F)cc1)Nc1nccs1	.	.	.	.	.	.
COc1ccc(-c2nnc3ccc(SCC(=O)N4CCOCC4)nn23)cc1	.	.	.	?	.	.
Cc1cnc(NC(=O)c2ccc3c(c2)C(=O)N(Cc2ccco2)C3=O)s1	?	.	13	.	.	.
Cc1ccc(NC(=O)CCn2cccn2)cc1Cl	/	/	/	/	.	/
c1ccc(-n2cnc3cc(NCc4ccccn4)ccc32)cc1	?	81.8	59.0	.	.	.
CCS(=O)(=O)N1Cc2ccccc2CC1C(=O)Nc1nc2ccc(C)cc2s1 (stereo unspecified)	.	68	39	.	.	.
CCOc1ccc(-c2nc3c(c(SCC(=O)N4CCCCC4)n2)Cc2cc(C)ccc2O3)cc1	/	/	/	/	.	/
O=C(Nc1cccc(-n2cnnn2)c1)c1cc(Cl)nc(Cl)c1	4.65µM	.	.	.	.	9.28µM
CN(C)Cc1ccc(CNC(=O)COc2ccc3ccccc3c2)cc1	.	.	.	.	.	.

Screening data (PubChem)
